Results reported in PubChem BioAssay AID1053173 (Broad Institute, 2014).
Hit rate of the full screen: of about 1,500 compounds, about 390 (26%) were called active. How the calls were made is not given here. Not all results are given here. Results with a measured potency or affinity are listed apart.

Biological target: Histone-lysine N-methyltransferase NSD2 (Homo sapiens) (UniProt O96028)
Experiment: blockers of NSD2 H4 peptide methylation – biochemical, AlphaScreen, cherry-picked samples, dose response (AID 1053173)
Settings: 120 min; series mostly up to 10 µM

Histone-lysine N-methyltransferase NSD2 (Homo sapiens), sequence (O96028 whole entry, looked up): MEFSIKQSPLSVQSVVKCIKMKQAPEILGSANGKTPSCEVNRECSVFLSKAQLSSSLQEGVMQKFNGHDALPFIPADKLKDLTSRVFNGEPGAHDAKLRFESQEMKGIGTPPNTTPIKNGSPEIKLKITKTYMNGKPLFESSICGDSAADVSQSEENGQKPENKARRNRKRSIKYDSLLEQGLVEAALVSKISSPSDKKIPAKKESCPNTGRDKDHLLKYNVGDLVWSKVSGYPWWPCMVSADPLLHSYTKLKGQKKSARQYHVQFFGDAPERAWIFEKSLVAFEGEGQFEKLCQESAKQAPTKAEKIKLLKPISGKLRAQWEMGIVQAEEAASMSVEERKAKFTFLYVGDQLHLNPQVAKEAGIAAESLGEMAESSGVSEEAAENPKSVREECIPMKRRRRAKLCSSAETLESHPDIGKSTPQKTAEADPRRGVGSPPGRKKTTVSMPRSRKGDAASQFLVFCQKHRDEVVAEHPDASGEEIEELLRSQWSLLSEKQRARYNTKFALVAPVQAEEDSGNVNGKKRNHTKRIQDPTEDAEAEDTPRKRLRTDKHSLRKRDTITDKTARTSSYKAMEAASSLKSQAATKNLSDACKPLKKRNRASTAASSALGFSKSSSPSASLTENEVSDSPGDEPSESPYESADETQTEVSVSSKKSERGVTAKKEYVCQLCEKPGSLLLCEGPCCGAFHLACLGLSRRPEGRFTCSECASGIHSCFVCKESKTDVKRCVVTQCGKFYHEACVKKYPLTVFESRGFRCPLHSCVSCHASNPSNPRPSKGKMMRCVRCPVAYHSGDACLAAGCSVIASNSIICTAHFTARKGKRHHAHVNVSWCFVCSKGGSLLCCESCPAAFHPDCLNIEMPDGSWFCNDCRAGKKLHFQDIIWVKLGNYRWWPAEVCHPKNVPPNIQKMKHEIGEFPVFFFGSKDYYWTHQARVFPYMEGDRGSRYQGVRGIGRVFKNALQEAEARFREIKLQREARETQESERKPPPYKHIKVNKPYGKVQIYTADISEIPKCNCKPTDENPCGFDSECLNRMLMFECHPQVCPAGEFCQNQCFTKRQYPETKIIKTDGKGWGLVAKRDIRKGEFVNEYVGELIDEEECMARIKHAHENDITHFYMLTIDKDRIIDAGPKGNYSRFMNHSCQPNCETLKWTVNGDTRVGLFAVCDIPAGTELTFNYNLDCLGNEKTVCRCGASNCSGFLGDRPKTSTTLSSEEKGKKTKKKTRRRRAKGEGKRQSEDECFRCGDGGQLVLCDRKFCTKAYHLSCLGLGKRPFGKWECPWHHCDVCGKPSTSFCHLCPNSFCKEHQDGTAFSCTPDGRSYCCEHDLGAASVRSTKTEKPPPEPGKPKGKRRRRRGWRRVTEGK

outcome, inactive:
Cc1cccc2c(=O)c(C(=O)NCc3ccc(F)cc3)c[nH]c12, CN(Cc1nc2ccccc2c(=O)[nH]1)C(=O)c1cc2c(s1)CCCCC2, O=C(O)COc1ccccc1/C=N/Nc1ccc(S(=O)(=O)Nc2ccc(Cl)cc2)cc1[N+](=O)[O-], O=C(Nc1ccccc1C(=O)O)c1cncc(Br)c1, O=C(NNC(=S)Nc1ccccc1)c1ccco1, O=C(/C=C/c1ccco1)N(c1ccccn1)c1ccccn1, COc1ccc(CCC(=O)Nc2ccc(S(=O)(=O)Nc3nccc(C)n3)cc2)cc1, Cc1cc(NS(=O)(=O)c2ccc(NC(=O)CSc3nnc(-c4ccncc4)n3Cc3ccco3)cc2)nc(C)n1, Cn1c(N)c(C#N)c2c(c1=S)CSC(C)(C)C2, CCN(C(=O)/C=C/c1ccc2c(c1)OCO2)c1ccccc1, CC(=O)Nc1ccc(S(=O)(=O)NCCSCc2c(Cl)cccc2Cl)cc1, NS(=O)(=O)c1ccc(N/N=C/c2ccc(O)c(O)c2O)c([N+](=O)[O-])c1, CCCCn1c(Cn2nc(C(=O)O)c3ccccc3c2=O)nc2cc(S(N)(=O)=O)ccc21, N#Cc1c2nc3ccccc3nc2n2cc(NC(=O)c3ccc(F)cc3)ccc12, N#Cc1c(N)n(-c2ccc(C(=O)O)cc2)c2nc3ccccc3nc12, CCCCn1c(NS(=O)(=O)c2ccccc2)c(S(=O)(=O)c2ccc(C)cc2)c2nc3ccccc3nc21, C=CCn1c(NS(=O)(=O)c2ccccc2)c(S(=O)(=O)c2ccc(C)cc2)c2nc3ccccc3nc21, CCOC(=O)c1nnn(-c2nonc2OC)c1-c1ccccc1, COc1ccccc1N1CCN(C2CCN(C(=O)c3cccc(F)c3)CC2)CC1, Cc1cccc(NCCNc2cccc(C)c2)c1, COc1cnc(-c2ccccn2)nc1Oc1cccc(C(F)(F)F)c1, COc1cccc(CNC(=O)CSc2nnc3c(n2)[nH]c2ccccc23)c1, CCOc1ccc(S(=O)(=O)N2CCCC(C(=O)NCCN3CCOCC3)C2)cc1Cl (centres undefined), CNC(=O)COC(=O)/C=C/c1cccs1, Cc1ccc(S(=O)(=O)N2CCC(NC(=O)c3cccnc3)CC2)cc1Cl, COc1cccc(C(C(=O)NC2CCCC2)N(C(=O)c2csnn2)C2CC2)c1 (centres undefined), CCc1c(C)nc2ncnn2c1Nc1ccc(C)cc1, CCC(=O)N1CCN(c2ccc(Cl)cc2NC(=O)c2ccc(Br)o2)CC1, COc1ccccc1N1CCN(S(=O)(=O)CCNC(=O)c2ccc(Br)o2)CC1, CCCCn1nnc(NC(=O)c2ccco2)n1, Nc1nc(COC(=O)c2ccco2)nc(Nc2ccccc2)n1, Cc1cc(C)n(-c2nc(NCC(C)O)c3c4c(sc3n2)COC(C)(C)C4)n1 (centres undefined), CC(=O)C1=C(O)C(=O)N(CCc2c[nH]c3ccccc23)C1c1ccco1 (centres undefined), Oc1cccc2c(NC(=S)Nc3ccc(OC(F)F)cc3)cccc12, COc1ccc(-c2nnc(SCC(=O)c3ccc(O)cc3O)o2)cc1, CCCc1cc(=O)[nH]c(SCc2cc(=O)oc3cc(C)c(C(C)C)cc23)n1, CC(=O)c1ccc(N2CCN(C(=O)[C@H](C)NC(=O)c3ccccc3Cl)CC2)cc1, COc1cc(-c2nnn(Cc3ccccc3C)n2)cc(OC)c1OC, O=C1Nc2cc(C(=O)N3CCC(N4CCCCC4)CC3)ccc2S/C1=C\c1ccccc1, CCCc1[nH]n(-c2nc3ccccc3s2)c(=O)c1C=NCCCN(CC)CC, O=C(CSc1ccc(-c2cccnc2)nn1)N1CCCC1, CCn1c(-c2cc3c(C(F)(F)F)nn(C)c3s2)n[nH]c1=S, Cc1ccc(Sc2ncccc2C(N)=O)cc1, Cc1cc(C)cc(NC(=O)C2C3C=CC4(O3)C2C(=O)N(CCCN2CCCC2)C4C(=O)NC2CCCC(C)C2C)c1 (centres undefined), CCOC(=O)Cn1ncc(-c2ccccc2)c1N, Cc1cc(-c2ccc(C)c(S(=O)(=O)N3CCN(c4ccccn4)CC3)c2)on1, C/C(=C\C(=O)c1ccccc1)Nc1ccc(O)cc1, Clc1cccc(N2CCN(CCCN3CCN(c4ccccc4)CC3)CC2)c1, Fc1ccccc1NC(=S)Nc1cccc2cnccc12
